# Many of the other results were omitted from the sample, so hits are more common in it than they were.
# USP2a block: blocks human ubiquitin-specific protease USP2a | O75604 | USP2 core, Ub-CHOP2 coupled fluorogenic reporter, 485/531 | Potency, µM (highest dose often 38.3 µM), without a hit: top-dose activity change, negative = inhibition, actives largely listed as inhibitors | 330,000 compounds, 0.01% hits | AID 463254;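 further: plate controls were DMSO wells for no effect and full inhibition by NEM control for full effect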
#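 USP2 core (10nM final) preincubated 30min RT with compound in 20mM Tris-HCl pH 8.0, 2mM CaCl2, 2mM beta-mercaptoethanol, 0.05% CHAPS; 25nM Ub-CHOP2 plus 25nM reporter substrate added, fluorescence (Ex485/Em531) read after 60min.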
# ClpP mod: qHTS Assay for Activators of ClpP; Potency, µM (doses to about 57.5 µM), for inactives: at the top dose activity change, negative = active; 340,000 compounds, 1.9% hits; purified B. subtilis ClpP, FRET peptide cleavage, 20 min; ATP-dependent Clp protease proteolytic subunit (Bacillus subtilis (strain 168)), P80244; active means well fitted falling curve with a large enough effect; inconclusive means small, poorly fitted or top-dose-only effect; inactive means no such curve, though single readings can be large or run the other way; further: the source files actives as falling curves though it sought activators and does not explain the sign; nearly all actives have a fitted effect of over 65% in size
# Target sequence (P80244 whole entry, looked up): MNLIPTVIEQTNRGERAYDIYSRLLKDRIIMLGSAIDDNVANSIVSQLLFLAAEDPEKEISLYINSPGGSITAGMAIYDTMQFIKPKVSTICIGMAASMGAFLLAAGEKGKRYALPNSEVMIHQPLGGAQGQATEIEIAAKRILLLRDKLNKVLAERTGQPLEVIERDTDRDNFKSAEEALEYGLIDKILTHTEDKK
#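 Purified B. subtilis ClpP, 10 microg/mL final in Tris/HCl pH8 with KCl, BSA, glycerol and Tween-20, cleaved an Abz/nitrotyrosine-quenched decapeptide. Fluorescence (ex 320, em 430) was read at 0 and 20 min at room temperature. Delta was normalized to 5.8 microM ADEP and DMSO/no-enzyme controls.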
# Eya2 phos inh: blocks the phosphatase activity of human Eya2; 330,000 compounds, 0.006% hits; Potency, µM (top dose mostly 76.9 µM), for inactives: top-dose activity, negative = inhibition, usual class: inhibitors; recombinant Eya2, OMFP fluorescence dephosphorylation (OMFP is methylfluorescein phosphate); further: on the % scale 0 is the no-effect control and ±100 the full control effect
# Target sequence (O00167 whole entry, looked up): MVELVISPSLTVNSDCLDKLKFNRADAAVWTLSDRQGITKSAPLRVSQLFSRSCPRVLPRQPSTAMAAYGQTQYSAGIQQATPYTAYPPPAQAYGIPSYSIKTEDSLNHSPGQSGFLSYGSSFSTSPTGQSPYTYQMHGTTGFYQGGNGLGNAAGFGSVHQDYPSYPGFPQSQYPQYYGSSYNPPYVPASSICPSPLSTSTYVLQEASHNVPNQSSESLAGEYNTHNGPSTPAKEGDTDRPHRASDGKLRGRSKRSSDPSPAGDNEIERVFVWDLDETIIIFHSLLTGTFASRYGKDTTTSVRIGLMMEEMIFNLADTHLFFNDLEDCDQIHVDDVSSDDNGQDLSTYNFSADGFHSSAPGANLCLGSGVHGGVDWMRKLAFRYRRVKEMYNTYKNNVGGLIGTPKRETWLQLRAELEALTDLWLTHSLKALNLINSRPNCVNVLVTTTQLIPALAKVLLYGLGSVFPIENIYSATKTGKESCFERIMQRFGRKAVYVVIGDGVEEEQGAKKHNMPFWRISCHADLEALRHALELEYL
#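 Eya2 (0.2 uM) preincubated 10 min at ambient with compound, then OMFP substrate added at 50 uM; 10 min reaction in 50 mM HEPES pH 7.5, 50 mM NaCl, 5 uM MgCl2, 0.05% BSA, 1 mM DTT. Fluorescence read at Ex 485/Em 525 nm.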
# p53 reactivator: re-activators of mutant p53 | H1299 p53-A138V BP100-luciferase reporter, luminescence, 24 h | Potency, µM (top dose mostly 92.2 µM), without a hit: top-dose activity change, positive = activation, hits mostly activators | 320,000 compounds, 0.063% hits; further: % of control where 0% means no effect; nearly all actives have a fitted effect of over 45% in size
#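 p53-null H1299 cells stably carrying temperature-sensitive p53-A138V and a BP100-luciferase reporter were pinned with compounds (4-point, 1:5 series) and held 24 hrs at 37 deg C. Luminescence was read 10 min after detection reagent.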
# Integrin act MD: activators of alpha7 integrin expression for muscular dystrophy; 350,000 compounds, 0.064% hits; Potency, µM (series often up to 38.3 µM), without a hit: at the top dose activation, usual class: activators; alpha7betagal myoblasts, beta-gal FDG fluorescence, 48 h; AID 624291;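 further: 100% = response of the positive control SU9516; nearly all actives have a fitted effect of over 60% in size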
#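 alpha7betagal+/- myoblasts (passage 13, 250/well) treated 48 h at 37C with compounds at 1:260 dilution of DMSO stock. Lysed, then beta-galactosidase activity read as FDG fluorescence (ex 480/em 540) after 30 min, with pre-read for autofluorescence.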
# Mm-Cpn inhibitor: M. maripaludis TRiC chaperonin inhibition. purified Mm-Cpn ATPase, ADP Transcreener TR-FRET. Potency, µM (highest dose often 76.9 µM), for the others: top-dose activity, negative = inhibition, most hits filed as inhibitors. 330,000 compounds, 0.031% hits; further: on the % scale 0 is the no-effect control and ±100 the full control effect; nearly all actives have a fitted effect of over 80% in size
#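 Compound-treated chaperonin, 25 nM final, turns over 10 uM ATP at 37°C for 30 min following a 10 min preincubation; ADP generated competes with ADP-d2 for Eu-cryptate antibody, lowering FRET.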
# Numbers without * were called inactive; u = inconclusive; x = not tested or not shown. Unless noted, the call rests on the fitted dose curve; in most records, active means well fitted curve in the direction sought with a large enough effect; inconclusive means small, poorly fitted or top-dose-only effect, or another doubt; inactive means no such curve, though single readings can be large; an effect the other way counts as inactive or inconclusive. Potency means the concentration at half of the fitted maximal effect.
SMILES,USP2a block,ClpP mod,Eya2 phos inh,p53 reactivator,Integrin act MD,Mm-Cpn inhibitor
ClCCN(CCCl)/C(=C\c1ccccc1)c1ccnc2ccccc12,x,0%,x,x,x,x
CC(C)CNC(=O)c1c(N)n(Cc2ccc3c(c2)OCO3)c2nc3ccccc3nc12,-5%,14µM*,13%,-12%,-66%,-5%
COc1ccc(C(=O)CN2CCCCC2)cc1,3%,-1%,-15%,7%,13µM*,1%
Cc1ccc(-n2nc(C)cc2NC(=O)COc2cc(C)cc3oc(=O)c4c(c23)CCC4)cc1,1%,25µM*,-38%,-14%,-15%,0%
O=C(Cc1c(O)c2ccccc2oc1=O)c1ccc(F)cc1,1%,1%,-12%,u,-14%,-1%
C[C@@H]1O[C@@H](O[C@@H]2C=C3CC[C@@H]4[C@@H](CC[C@]5(C)[C@H](c6ccc(=O)oc6)CC[C@@]45O)[C@@]3(C)CC2)[C@H](O)[C@H](O)[C@H]1O,x,0%,x,x,x,x
ClCCN(CCCl)c1ccc(/C=C/c2sc3ccccc3[n+]2CCCCI)cc1,x,4%,x,x,x,x
Cc1cc(OC(=O)c2ccco2)c2c3c(c(=O)oc2c1)CCCC3,1%,22µM*,6%,-2%,-1%,-2%
O=[N+]([O-])c1ccccc1Cl,0%,0%,5%,x,x,3%
O=P(O)(O)c1ccccc1OCCOCCOCCOCCOc1ccccc1P(=O)(O)O,1%,-3%,4%,u,19%,0%
C[C@H]1CNC(=O)c2c(C(=O)Nc3cccc(Cl)c3)ncn21,x,u,x,x,34%,x
Cc1ccc(Cl)cc1N1CCN(C(=O)c2cn(C)c(=O)c3c2c2ccccc2n3C)CC1,0%,28µM*,-9%,0%,-10%,0%
Cc1cc(OCC(=O)O)c2c3c(c(=O)oc2c1)CCCC3,-5%,u,-8%,-3%,29%,-5%
Cc1cc(OCC(=O)Nc2cc(C)nn2-c2ccccn2)c2c3c(c(=O)oc2c1)CCC3,2%,x,3%,-1%,x,-3%
CC(C)CCNC(=O)c1c(N)n(Cc2ccc3c(c2)OCO3)c2nc3ccccc3nc12,-1%,28µM*,4%,7%,-31%,-10%
Cc1cc(OC(=O)c2cccs2)c2c3c(c(=O)oc2c1)CCCC3,2%,-3%,-7%,1%,5%,1%
Nc1ccc2c(c1)oc1ccccc12,3%,13µM*,-8%,3%,10%,1%
Cc1ccc2c(c1)CC1(CN2C)C(=O)NC(=O)N(CCC2=CCCCC2)C1=O (stereo not drawn),-2%,16µM*,-2%,-3%,-10%,-2%
Cc1cc(S(=O)(=O)NCC(C)C)ccc1OCC(=O)N1CCN(Cc2ccccc2)CC1,-1%,16µM*,-4%,-5%,-19%,3%
CC(C)(CO)CNC1CCCN(C2Cc3ccccc3C2)C1 (stereo not drawn),3%,x,2%,0%,-20%,0%
CNC(=O)Oc1ccc(-c2cn3cc(C)ccc3n2)cc1,4%,13µM*,-2%,28%,14%,-6%
Nc1cccc2cccc([N+](=O)[O-])c12,x,16µM*,x,x,9%,x
COc1ccc2sc(-c3ccccc3OC)c(-c3ccc(OCCN4CCOCC4)cc3)c2c1,0%,28µM*,-3%,2%,4%,u
Cc1ccc(C(C#N)=Cc2ccc3c(c2)OCO3)cc1,x,4%,x,x,-45%,x
O=C1CC=C2C3CC4N(CCC45c4ccccc4N1C25)CC3=CCO (stereo not drawn),x,-5%,x,x,-10%,x
SMILES,USP2a block,ClpP mod,Eya2 phos inh,p53 reactivator,Integrin act MD,Mm-Cpn inhibitor
CCCCn1c(O)c(C(CC)=Nc2ccc(C(=O)O)cc2)c(=O)[nH]c1=O,4%,2.5µM*,-11%,8%,-18%,-4%
C[C@@H]1CNC(=O)c2c(C(=O)Nc3cccc(Cl)c3)ncn21,x,3%,x,x,9%,x
CCC(=Nc1ccc2c(c1)CCC2)c1c(O)n(C)c(=O)n(C)c1=O,0%,-2%,2%,-4%,20%,2%
CCCOC(=O)COc1cc(C)cc2oc(=O)c3c(c12)CCC3,3%,25µM*,-5%,-2%,13%,2%
CC1(C)CC(=O)c2cc(OCC(=O)N3CCN(Cc4ccccc4)CC3)ccc2O1,-1%,x,-2%,0%,-17%,1%
O=C1CC=C2C3CC4N(CCC45c4cc(O)c(O)cc4N1C25)CC3=CCBr (stereo not drawn),x,35µM*,x,x,u,x
CCN1CCN(C(=O)COc2ccc3c(c2)C(=O)CC2(CCN(C(C)=O)CC2)O3)CC1,-1%,32µM*,9%,-3%,17%,-3%
COC(=O)C12CCc3c(ccc4cc(OC)ccc34)C1=CC(=O)C2 (stereo not drawn),x,28µM*,x,x,23%,x
Nc1ccccc1C(=O)c1ccccc1,-2%,0%,-10%,-1%,12%,2%
Cc1ccc(C2CC(=O)C(C=NCCN3CCN(C(=O)Cc4ccccc4)CC3)=C(O)C2)cc1 (stereo not drawn),0%,32µM*,7%,1%,38%,-1%
Nc1ccccc1C(=O)OC1CSC1,0%,28µM*,-25%,-4%,26%,0%
c1ccc(OCc2ccc(CCCN3CCOCC3)cc2)cc1,-1%,-1%,8%,u,10%,-2%
Cc1cc(C)c(C(=O)CN2CCOCC2)c(C)c1,-4%,32µM*,5%,-39%,-4%,-2%
CCOC(=O)c1ccc(N=C(CC)c2c(O)n(C)c(=O)n(C)c2=O)cc1,0%,25µM*,u,1%,2%,1%
CCOC(=O)[C@]12Cc3cc(OC)ccc3[C@H]1N(CC(=O)OC)C(=O)c1cc(OC)ccc12,x,-2%,x,x,x,x
CN1CC[C@@]2(C)c3cc(OC(=O)Nc4ccccc4)ccc3N(C)[C@@H]12,x,x,-17%,x,x,x
CCCNC(=O)c1c(N)n(Cc2ccc3c(c2)OCO3)c2nc3ccccc3nc12,2%,-28%,5%,2%,13%,0%
COc1ccc(S(=O)(=O)Nc2cc([N+](=O)[O-])ccc2OC)cc1,0%,2%,5%,-2%,u,0%
O=C1C=CC2C3C(=O)N(c4ccccc4)C(=O)C3C1N2Cc1ccccc1 (stereo not drawn),x,-3%,x,x,-51%,x
COc1ccccc1OC(=O)Oc1ccccc1OC,x,x,x,x,-38%,x

# Bioassay records as filed in PubChem BioAssay.
